Screens: PubChem BioAssay, National Center for Advancing Translational Sciences (NCATS)
This is a sample that favours compounds with a hit; in the whole collection about 1.2% have one here.
RXFP1 ag: RXFP1 (human) receptor agonism; HEK293T-RXFP1 cAMP TR-FRET, 30 min; response scale: percent of porcine relaxin response, buffer zero; 0.3% of 370,000 active; Potency, µM (series often up to 57.5 µM), without a hit: at the highest dose activation, actives largely listed as activators; AID 2676; further: potency means the concentration at half of the fitted maximal effect; on the % scale 0 is the no-effect control and ±100 the full control effect; nearly all actives have a fitted effect of over 60% in size
Target sequence (Q9HBX9 whole entry, looked up): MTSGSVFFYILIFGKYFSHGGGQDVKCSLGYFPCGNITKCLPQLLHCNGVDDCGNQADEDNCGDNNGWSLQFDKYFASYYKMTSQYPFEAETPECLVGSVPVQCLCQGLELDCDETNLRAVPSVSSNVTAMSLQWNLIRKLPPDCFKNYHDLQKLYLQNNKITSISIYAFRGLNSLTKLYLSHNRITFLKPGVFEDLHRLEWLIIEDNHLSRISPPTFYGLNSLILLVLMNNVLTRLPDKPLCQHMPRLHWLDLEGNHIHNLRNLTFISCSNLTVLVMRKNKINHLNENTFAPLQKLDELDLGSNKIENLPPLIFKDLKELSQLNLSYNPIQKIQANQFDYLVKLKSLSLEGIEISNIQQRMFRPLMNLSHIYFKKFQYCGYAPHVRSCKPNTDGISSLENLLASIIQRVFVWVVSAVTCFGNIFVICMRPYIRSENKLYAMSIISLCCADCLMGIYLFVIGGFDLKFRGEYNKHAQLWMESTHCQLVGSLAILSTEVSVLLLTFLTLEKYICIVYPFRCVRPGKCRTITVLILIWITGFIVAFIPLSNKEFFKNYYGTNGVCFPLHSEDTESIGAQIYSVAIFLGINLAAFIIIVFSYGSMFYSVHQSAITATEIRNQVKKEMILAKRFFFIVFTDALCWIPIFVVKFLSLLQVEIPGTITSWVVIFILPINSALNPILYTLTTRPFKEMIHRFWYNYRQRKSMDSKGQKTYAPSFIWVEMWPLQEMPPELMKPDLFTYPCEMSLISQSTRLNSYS
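Agonist response is measured as cAMP accumulation in an RXFP1-transfected HEK293T line under PDE4 inhibition. Values are scaled between buffer-only and 29 nM porcine relaxin, and EC50s come from standard Hill equation fits.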
gsp agonist: agonists of gsp mutant (McCune-Albright syndrome); gsp mutant cells, cAMP HTRF, 30 min; Potency, µM (series often up to 76.9 µM), inactives show top-dose activation (cAMP increase), most hits filed as activators; 0.13% of 340,000 active; AID 624287; active means well fitted activation curve with a large enough effect; inconclusive means small, poorly fitted or top-dose-only effect, or another doubt; inactive means no such curve, though single readings can be large or run the other way; cell line not stated here;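 further: phosphodiesterase inhibitor Ro 20-1724 added with compounds to block cAMP breakdown; potency means the concentration at half of the fitted maximal effect; nearly all actives have a fitted effect of over 60% in size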
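Cells stably selected in G418 were plated at 2000/well, grown 16-24 hr, then given compounds in DMSO with the PDE inhibitor […] (300 uM solution added) for 30 min at 37C; cAMP was read by HTRF.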
CCT chaperon mod: changes cytosolic chaperonin activity. 0.3% of 360,000 active. AID 651819. purified chaperonin ATPase assay, HTRF ADP detection, 30 min. activity change, % (concentration not given with the values), hits read low; in the data active means activity change below about -30%; further: on the % scale 0 is the no-effect control and ±100 the full control effect
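First, chaperonin was dispensed at 40 nM or 20 nM final depending on batch activity. Next, compounds were pinned at 76 uM and ATP added at 10 uM. After 30 min at 37 °C, ADP detection reagents ran 30 min at ambient temperature.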
gsp antagonist: antagonizes gsp, the McCune-Albright syndrome mutation; AID 624288; 0.4% of 340,000 active; gsp-mutant cells, cAMP HTRF, 30 min; Potency, µM (top dose mostly 76.9 µM), inactives show at the highest dose activity change, negative = inhibition, usual class: inhibitors; calls by dose curve; cell line not stated here;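 further: intracellular cAMP measured with PDE inhibitor Ro 20-1724 present during compound exposure; potency means the concentration at half of the fitted maximal effect; on the % scale 0 is the no-effect control and ±100 the full control effect; nearly all actives have a fitted effect of over 65% in size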
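Cells in G418 medium, seeded 16-24 h, 37C; buffer exchange to DPBS + 1 mM CaCl2, 0.5 mM MgCl2, 0.05% BSA; cpds in DMSO + […] (300 uM stock), 30 min 37C; HTRF cAMP detection.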
MmCpn inh: M. maripaludis TRiC chaperonin inhibition | 0.031% of 330,000 active | Potency, µM (titrated, usually from 76.9 µM), without a hit: top-dose activity, negative = inhibition, actives largely listed as inhibitors | purified Mm-Cpn ATPase, ADP Transcreener TR-FRET | AID 504842; further: potency means the concentration at half of the fitted maximal effect; on the % scale 0 is the no-effect control and ±100 the full control effect; nearly all actives have a fitted effect of over 80% in size
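Quantitative HTS used 25 nM Mm-CPN and 10 uM ATP in magnesium/KCl Tris buffer, pH 7.4, with 1 mM DTT. Hydrolysis ran 30 min at 37°C; ADP was read by HTRF.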
RXFP1 antagonist: RXFP1 (human) relaxin receptor antagonism. HEK293-RXFP1, relaxin-stimulated cAMP HTRF, 30 min; hits give low values. AID 1259400. activity change, negative = inhibition, % at 57.5 µM. 0.59% of 350,000 active;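 active means activity change of -60% or lower, but not beyond a set lower limit; inconclusive means change between -60% and -40%, or beyond the set limit; inactive means change above -40%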; further: on the % scale 0 is the no-effect control and ±100 the full control effect
* = called active by the depositor; ? = inconclusive; · = no result shown; [ ] = dose if it differs, or a comment. Unless noted, the call rests on the fitted dose curve; in most records, active means well fitted curve in the direction sought with a large enough effect; inconclusive means small, poorly fitted or top-dose-only effect, or another doubt; inactive means no such curve, though single readings can be large; an effect the other way counts as inactive or inconclusive.

SMILES	RXFP1 ag	gsp agonist	CCT chaperon mod	gsp antagonist	MmCpn inh	RXFP1 antagonist
Oc1nc(Nc2ccc(F)cc2)sc1/C=C1\C=Nc2ccccc21	2.4%	11.8%[15.4 µM]	-11.0	-26.5%	3.6%	-104.0*
CN(C)[C@@H]1C(=O)C(C(=O)NCN2CCCC2)=C(O)[C@@]2(O)C(=O)C3=C(O)c4c(O)cccc4[C@@](C)(O)C3C[C@@H]12 (stereo not given in full)	·	·	·	·	·	12.0
COc1ccccc1C1c2ccc3ccccc3c2Oc2ncn(CCN(C)C)c(=N)c21 (stereo not given)	2.0%	-19.2%[15.4 µM]	0.6	12.2%	0.3%	-78.5*
CCc1ccc(CNC(=O)c2cc3c(C)nc4ccccc4c3o2)cc1	-0.2%	-25.5%	-2.4	-24.7%	0.1%	-6.6
CN(C)c1ccc(C(C#N)c2ccccc2)nn1 (stereo not given)	-3.1%	4.1%	-1.1	-3.0%	-2.0%	-69.5*
COc1ccc(-n2nc(CCC(=O)N(C)O)cc2-c2ccc(Cl)cc2)cc1	·	·	·	·	·	-22.0
Cc1ccc(S(=O)(=O)NCCC(=O)NC(C)CCc2ccccc2)cc1 (stereo not given)	0.0%	0.8%[15.4 µM]	-1.4	-6.3%	0.6%	-62.0*
CC(C)OC(=O)c1c(NC(=O)C2c3ccccc3Oc3ccccc32)sc2c1CCCC2	22.4µM*	·	·	·	·	4.1
O=C(Cn1cnc2c(nnn2-c2ccc(F)cc2)c1=O)NCC1CCCO1 (stereo not given)	?	10µM*	1.8	8.1%	1.9%	23.2
COc1ccc(CNC(=O)C(NC(C)=O)C(=O)Nc2ccc(C(C)C)cc2)cc1 (stereo not given)	-0.4%	-29.0%	-41.2*	6.3%	-1.3%	4.1
COc1ccc(OC)c(Nc2ncnc3c2nc2n3CCCC2)c1	0.6%	·	·	·	·	1.4
CC(=O)c1c(C)[nH]c(C(=O)Nc2cccc(S(=O)(=O)N(C)c3ccccc3)c2)c1C	-1.0%	0.5%	-1.1	31.6µM*	0.4%	-30.1
CC(C)Oc1ccc(C(CCN)C2CCCCC2)cc1 (stereo not given)	0.4%	-0.3%	-0.8	13.3%	-1.0%	-75.2*
COc1ccc(N(CC(=O)NCC2CCCO2)S(=O)(=O)c2c(C)noc2C)cc1 (stereo not given)	0.4%	2.0%	-65.0*	3.6%	1.4%	3.8
O=C(NCc1cccs1)c1ccc(CSc2nc3ccncc3n2Cc2ccccc2F)cc1	1.7%	·	·	·	·	-12.2
Cc1cc(/C=C2/NC(=O)N(Cc3ccccc3F)C2=O)c(C)n1C(C)C	1.6%	-5.5%[15.4 µM]	0.7	11.2µM*	-2.4%	-21.9
O=C1C2=C(Nc3ccccc3SC2c2ccccc2C(F)(F)F)c2ccccc21 (stereo not given)	2.2%	·	·	·	·	-10.5
COc1cccc(-c2nnc(SCC(=O)NC3CCCCC3)o2)c1	18.4%	·	·	·	·	6.1
CCc1ccc(OCC(=O)NNC(=O)c2cc(S(=O)(=O)N(C)C)ccc2N2CCCC2)cc1	-0.9%	3.8%[15.4 µM]	-0.3	-0.6%	0.8%	-114.0*
COc1ccccc1-c1sc2ccccc2c1-c1ccccc1OC	4.4%	·	-9.5	-14.4%	56.2µM*	·
CCOC(=O)Cn1c(=O)n(C2CCCCC2)c2nc(-c3ccc(OCC)cc3)nc(C(N)=O)c21	-0.8%	·	·	·	·	·
Cc1nn(CC(=O)Nc2ccc3c(c2)OCCO3)c(C)c1[N+](=O)[O-]	·	-5.2%[15.4 µM]	-32.5*	2.3%	0.0%	-10.5
O=C(CCS(=O)(=O)c1nc(-c2ccc3c(c2)OCO3)cc(C(F)(F)F)n1)Nc1ccc(F)c(Cl)c1	9.8%	·	·	·	·	?
O=C(Nc1ccccc1)C1=C(c2ccccc2)S(=O)(=O)CCS1(=O)=O	-2.4%	5.6%	-55.0*	?	-4.9%	?
Cc1ccccc1NC(=O)c1c(NC(=O)c2ccncc2)sc2c1CCC(C(C)(C)C)C2 (stereo not given)	1.0%	·	·	·	·	-6.9
SMILES	RXFP1 ag	gsp agonist	CCT chaperon mod	gsp antagonist	MmCpn inh	RXFP1 antagonist
Cn1cc(S(=O)(=O)N2CCCCCC2)cc1C(=O)Nc1ccccc1F	3.4%	·	·	·	·	·
CC(C)CS(=O)(=O)c1oc(-c2ccc(F)cc2)nc1S(=O)(=O)c1ccccc1	3.9%	·	·	·	·	-81.8*
CCc1ccccc1NC(=O)CSC1=Nc2ccccc2C2=NC(Cc3ccccc3)C(=O)N12 (stereo not given)	0.4%	·	·	·	·	-7.1
CCOC(=O)C1CCCN(C(=O)c2ccccc2NC(=O)c2nsc3ccccc23)C1 (stereo not given)	13.5%	·	·	·	·	-1.7
COC(=O)CN1C(C(=O)c2ccccc2)=C(OC(=O)c2ccc(C)cc2)c2ccccc2S1(=O)=O	21.6%	·	·	·	·	-9.3
CCCCc1ccc(NC(=O)Nc2cc(C)nn2C)cc1	-0.8%	19.3%[15.4 µM]	-111.3*	0.9%	1.3%	-4.6
O=C(Nc1ccc(N2CCCCC2)cc1)c1ccccc1	1.2%	-26.4%	-65.9*	?	-1.0%	-4.4
CN(C)S(=O)(=O)c1ccc(N2CCCC2)c(C(=O)NNC(=O)c2ccc(F)cc2)c1	0.7%	5.5%	-60.7*	6.7%	-0.6%	7.7
COc1cc(CNCc2c[nH]c3ccccc23)cc(OC)c1	0.0%	-5.8%[15.4 µM]	-1.1	6.3%	-0.3%	-32.3
CCOC(=O)c1c(NC(=O)c2ccc(S(=O)(=O)N(CCOC)CCOC)cc2)sc2c1CC(C)(C)NC2(C)C	-0.7%	·	·	·	·	-31.3
Cc1ccc(C(C)C)c(OCC(=O)N2CCC(c3nc4ccccc4o3)CC2)c1	2.1%	·	·	·	·	-98.3*
Cc1cccc(Nc2nc(-c3ccc(O)cc3O)cs2)n1	0.7%	-12.9%	0.1	-5.3%	-1.6%	-78.9*
Cc1cc(-c2c(C)[nH]n(-c3ccc(Cl)cc3)c2=O)n(-c2ccc(Cl)cc2)n1	0.1%	-13.7%	-0.7	31.6µM*	-0.4%	-16.7
CCOC(=O)C1CCCN(S(=O)(=O)c2ccccc2)C1 (stereo not given)	-0.7%	-18.1%	-0.5	7.3%	0.3%	-12.9
Cc1ccccc1C(=O)N1CCC(C(=O)Nc2nc3ccc(F)cc3s2)CC1	2.0%	-1.0%	-0.7	39.8µM*	3.0%	-23.6
CCOc1ccc(S(=O)(=O)Nc2cccc(-c3ccc(OCC)nn3)c2)cc1	-1.0%	·	·	·	·	-8.7
COc1ccc(N(C)S(=O)(=O)c2cccc(C(=O)Nc3ccc(OC)nc3)c2)cc1	-0.4%	·	·	·	0.2%	·
CCOc1ccc(CNC(=O)Nc2ccc3c(c2)N(C)C(=O)c2ccccc2S3)cc1	5.2%	·	·	·	·	14.5
O=C(NCc1ccc(Cl)cc1)c1ccc(Br)o1	-3.9%	-3.2%	-2.9	1.0%	-1.4%	·
CCOc1ccc(-c2nc(CSCC(=O)N3CCN(c4cccc(OC)c4)CC3)c(C)o2)cc1	1.4%	?	-3.7	39.8µM*	-6.5%	-7.2
